PubChem BioAssay (Tox21)
Where “and” joins values, the source holds several entries; their conditions need not be identical. Equal values may be shown once. Results filed as inconclusive are left out. A call without a number means that no potency is given here. More than one record can exist for a structure, and the calls need not agree. Calls of active or inactive are those of the source. Calls follow the shape of the dose curve; as a rule, active = well fitted cell-killing curve with a large enough effect in the repeat runs; inconclusive = weak or mixed curves; inactive = flat fitted curve, though single readings scatter.

Test: qHTS assay to identify small molecule antagonists of the estrogen receptor beta (ER-beta) signaling pathway - cell viability counter screen (AID 1259382); also: nearly all actives have a fitted effect of over 55% in size
Settings: ER-beta-UAS-bla HEK293T viability, CellTiter-Glo luminescence, 16 h; series mostly up to 92.4 µM
Description: U.S. Tox21 Program National Center for Advancing Translational Sciences [NCATS] NIH Chemical Genomics Center [NCGC] U.S. Environmental Protection Agency [EPA] National Institutes of Environmental Health Sciences [NIEHS] National Toxicology Program [NTP] U.S. Food and Drug Administration [FDA] Tox21 Assay Overview: Estrogen receptor (ER), a nuclear hormone receptor, plays an important role in development, metabolic homeostasis and reproduction. Two subtypes of ER, ER-alpha and ER-beta, have similar expression patterns with some uniqueness in both types. Endocrine disrupting chemicals (EDCs) and their interactions with steroid hormone receptors like ER causes disruption of normal endocrine function. To identify the compounds that inhibit ER signaling, an ER-beta-UAS-bla GripTite cell line (Life Technologies, Madison, WI, USA) containing a beta-lactamase reporter gene under the control of an UAS response element was used to screen Tox21 10K compound library. The cytotoxicity of the Tox21 compound library against the ER-beta-bla cell line was tested in parallel by measuring the cell viability using CellTiter-Glo assay in the same wells.
Tox21 Assay Protocol Summary: ER-beta-UAS-bla HEK293T cells were dispensed at 2,000 cells/4 uL of assay medium containing 2% charcoal stripped FBS per well into black wall/clear-bottom 1536-well plates using a Multidrop Combi (ThermoFisher Scientific, Waltham, MA) dispenser. After the assay plates were incubated at a 37C and 5% CO2 for 6 hr, 23 nL of compounds dissolved in DMSO, positive controls or DMSO only was transferred to the assay plate by a Pintool station (Kalypsys, San Diego, CA), followed by addition of 1 uL (1nM as final concentration) of 17-beta-estradiol (E2) in assay medium using a Flying Reagent Dispenser (FRD, Aurora Discovery, San Diego, CA). The plates were incubated at 37C and 5% CO2 for 16 hr. Then 1 uL of LiveBLAzer B/G FRET substrate was added using a Flying Reagent Dispenser, the plates were incubated at room temperature for 2 hours, and fluorescence intensity was measured by an Envision plate reader (PerkinElmer, Shelton, CT). For cell viability readout that measures cytotoxicity, 4 uL/well of CellTiter-Glo reagent was added into the assay plates using a FRD. After 30 min incubation at room temperature, the luminescence intensity in the plates was measured using a ViewLux (PerkinElmer) plate reader.
Potency is read from the fitted curve at half-maximal effect.

Row | Structure (SMILES) | Potency
1 | O=c1[nH]cc(F)c(=O)[nH]1 | 14.2 µM (active) and inactive
2 | CC(O)(P(=O)(O)O)P(=O)(O)O | inactive
3 | CCc1nc(N)nc(N)c1-c1ccc(Cl)cc1 | inactive
4 | O=C1c2c(O)cccc2Cc2cccc(O)c21 | inactive
5 | CC(=O)CCC(=O)O | inactive
6 | Cc1ccc(S(=O)(=O)O)cc1 | inactive
7 | OC[C@H]1O[C@H](O[C@]2(CCl)O[C@H](CCl)[C@@H](O)[C@@H]2O)[C@H](O)[C@@H](O)[C@H]1Cl | inactive
8 | Cc1c(C(=O)O)c(O)cc2c1C(=O)c1c(O)c([C@@H]3O[C@H](CO)[C@@H](O)[C@H](O)[C@H]3O)c(O)c(O)c1C2=O | inactive
9 | COc1ccc(OC(F)(F)F)cc1CN[C@H]1CCCN[C@H]1c1ccccc1 | 30.6 µM (active)
10 | C[C@](N)(Cc1ccc(O)c(O)c1)C(=O)O | inactive
11 | CCOC(N)=O | inactive
12 | C/C=C/C=C/C(=O)O | inactive
13 | O=S1(=O)OC(c2ccc(O)cc2)(c2ccc(O)cc2)c2ccccc21 | inactive
14 | CC1(C)S[C@@H]2[C@H](NC(=O)[C@H](N)c3ccccc3)C(=O)N2[C@H]1C(=O)O | inactive
15 | COc1ccc(C(Cl)=C(c2ccc(OC)cc2)c2ccc(OC)cc2)cc1 | inactive
16 | CN(C)CCOC(c1ccccc1)c1ccccc1 | inactive
17 | CN1[C@@H]2CC(OC(=O)[C@H](CO)c3ccccc3)C[C@H]1[C@@H]1O[C@@H]12 (stereo not given in full) | inactive
18 | CCN(Cc1c(F)cccc1Cl)c1c([N+](=O)[O-])cc(C(F)(F)F)cc1[N+](=O)[O-] | 43.3 µM (active)
19 | CN(N=O)C(=O)N[C@@H]1[C@@H](O)[C@H](O)[C@@H](CO)O[C@@H]1O | inactive
20 | O=C1OC2(c3ccccc31)c1cc(Br)c(O)c(Br)c1Oc1c2cc(Br)c(O)c1Br | inactive

Row | Structure (SMILES) | Potency
21 | O=c1[nH]cnc2c1ncn2[C@H]1CC[C@@H](CO)O1 | inactive
22 | Cc1ncc([N+](=O)[O-])n1C | inactive
23 | CC(=O)C(=O)O | inactive
24 | CCCC[P+](CCCC)(CCCC)CCCC | inactive
25 | CN1CCc2cccc3c2[C@H]1Cc1ccc(O)c(O)c1-3 | 30.9 µM (active) and 20.4 µM (active) and inactive
26 | C=C1CC[C@H](O)C/C1=C\C=C1/CCC[C@]2(C)[C@@H]([C@H](C)CCCC(C)C)CC[C@@H]12 | 30.4 µM (active)
27 | CCCCC(CC)C(=O)O (stereo not given) | inactive
28 | O=C1NS(=O)(=O)c2ccccc21 | inactive
29 | CCCCCCCC(=O)OCC(COC(=O)CCCCCCC)OC(=O)CCCCCCC | inactive
30 | CC(C)C(=O)Nc1ccc([N+](=O)[O-])c(C(F)(F)F)c1 | inactive
31 | NC(=O)n1c(O)c(C(=O)c2cccs2)c2cc(Cl)ccc21 | inactive
32 | CNNCc1ccc(C(=O)NC(C)C)cc1 | inactive
33 | NS(=O)(=O)c1cc2c(cc1Cl)NCNS2(=O)=O | inactive
34 | COc1ccc2cc(S(=O)(=O)N[C@H](CC(=O)N[C@H](Cc3ccc(CN4[C@H](C)CCC[C@@H]4C)cc3)C(=O)N(C)C(C)C)c3ccc4c(c3)OCO4)ccc2c1 | 29 µM (active)
35 | CCCCCCCCCCCC[N+](C)(C)Cc1ccccc1 | 26.8 µM (active) and 37.4 µM (active) and 11.9 µM (active)
36 | Nc1ccc([N+](=O)[O-])cc1O | inactive
37 | CC(=O)CC(c1ccccc1)c1c(O)c2ccccc2oc1=O (stereo not given) | inactive
38 | Cc1cccc(C)c1 | inactive
39 | Cc1cc(=O)oc2cc(O)ccc12 | inactive
40 | C=CCc1ccc(O)c(OC)c1 | inactive
